Lassa entry inh: Lassa virus entry inhibition; Potency, µM (doses to about 37.9 µM), for inactives: top-dose activity change, negative = inhibition, hits mostly inhibitors; 1.2% of 300,000 active; Lassa virus pseudotype entry inhibition, cell reporter; calls by dose curve; tested in HEK293 cells; further: potency means the concentration at half of the fitted maximal effect; nearly all actives have a fitted effect of over 50% in size
Marburg entry inh: blocks Marburg virus binding to or entry into cells. Marburg virus pseudotyped entry inhibition, cell reporter. AID 540276. 1.8% of 300,000 active. Potency, µM (highest dose often 37.8 µM), inactives show top-dose activity change, negative = inhibition, hits mostly inhibitors; calls by dose curve; tested in HEK293 cells; further: potency means the concentration at half of the fitted maximal effect
HCV inh: HCV inhibition; AID 651820; Potency, µM (doses to about 41.8 µM), without a hit: at the top dose activity change, negative = inhibition, actives largely listed as inhibitors; 3.4% of 340,000 active; Huh7.5.1 HCVcc-Cre infection, luciferase reporter, 44 h; further: potency means the concentration at half of the fitted maximal effect
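Cells (1,000/well) were plated 4 h before compound, then infected with HCVcc-Cre virus (~0.5 moi). After 44 h further culture, infection was read as luciferase luminescence following a 15 min substrate incubation at room temperature.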
HCMV inh: human cytomegalovirus inhibition | HFF cells, HCMV-luciferase reporter, 72 h; active compounds read low | activity change, negative = inhibition, % at 57.5 µM | 4.5% of 410,000 active; in the data active means activity change below about -60%; inconclusive means no clear call, values can overlap the other calls; inactive means above about -39%
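Human foreskin fibroblasts infected with luciferase-reporter HCMV at MOI 1 PFU/cell, compounds at two doses. Luciferase measured 72 h post infection; normalized to buffer-only basal and Salinomycin (10uM) controls.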
Giardia FBPA inh: Giardia lamblia aldolase inhibition; 0.71% of 290,000 active; purified Giardia FBPA; AID 2451; Potency, µM (series often up to 59.6 µM), for the others: top-dose activity, negative = inhibition, most hits filed as inhibitors; A8B2U2; further: potency means the concentration at half of the fitted maximal effect; nearly all actives have a fitted effect of over 55% in size
Target sequence (A8B2U2 whole entry, looked up): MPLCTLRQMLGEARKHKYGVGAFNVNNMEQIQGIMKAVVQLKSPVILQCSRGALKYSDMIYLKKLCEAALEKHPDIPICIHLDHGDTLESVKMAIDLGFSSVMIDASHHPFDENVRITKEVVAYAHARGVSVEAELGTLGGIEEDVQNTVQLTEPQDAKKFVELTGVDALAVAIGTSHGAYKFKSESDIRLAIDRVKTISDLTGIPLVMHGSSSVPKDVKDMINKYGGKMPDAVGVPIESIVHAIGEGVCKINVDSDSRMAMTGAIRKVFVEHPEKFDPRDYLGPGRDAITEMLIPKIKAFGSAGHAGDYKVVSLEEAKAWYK
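40 nM FBPA preincubated 10 min at RT with compound (up to 57.5 uM final), then substrate plus GAPDH/TPI/NAD/arsenate coupling and diaphorase/resazurin added. Fluorescence read after 20 min at RT, 525/598 nm.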
FMDV antiviral: blocks foot and mouth disease virus. FMDV antiviral cell-based qHTS. Potency, µM (titrated, usually from 57.9 µM), without a hit: at the top dose activity change, negative = inhibition, hits mostly inhibitors. 1.2% of 410,000 active; calls by dose curve; tested in HEK293T cells; further: read-out not given here; potency means the concentration at half of the fitted maximal effect; nearly all actives have a fitted effect of over 45% in size
Starred values were filed as active, the others as inactive; ? = inconclusive; · = not tested or not shown; [ ] = dose if it differs, or a comment. In the library only some 8.3% were active in any assay of this set; here they are far more common. Unless noted, the call rests on the fitted dose curve; in most records, active means well fitted curve in the direction sought with a large enough effect; inconclusive means small, poorly fitted or top-dose-only effect, or another doubt; inactive means no such curve, though single readings can be large; an effect the other way counts as inactive or inconclusive. On the % scale 0 is the no-effect control and ±100 the full control effect.

SMILES	Lassa entry inh	Marburg entry inh	HCV inh	HCMV inh	Giardia FBPA inh	FMDV antiviral
COC(=O)C1=C(C)N(C)C(=NCc2ccc(OC)cc2)NC1c1ccc(F)cc1 (stereo unspecified)	·	·	·	-4	·	·
CCC12C=C(C=Cc3ccccc3)C(CC)(C1)C(c1ccccc1)CC2=O (stereo unspecified)	·	13%[14.2 µM]	·	·	·	·
CCCNC(=O)COC(=O)c1ccc(OCC(=O)Nc2ccccc2OC)c(OC)c1	5%	-20%	0%	18	2%	-5%
O=C(O)c1ccc(CNCc2ccc(Cl)cc2)s1	11%[46.1 µM]	-10%[46.1 µM]	·	-12	·	5%
CCn1c(C)nc2cc(C(=O)N/N=C/c3ccc(O)c(O)c3O)ccc21	-10%	?	-14%	-8	13µM*	-27%
O=C(/C=C/c1ccc(Br)cc1)NCc1cccs1	2.6µM*	33%	7%	-61*	-6%	20%
CCOc1ccc(CNCCc2ccc(S(N)(=O)=O)cc2)cc1	-10%	?	-28%	-1	-1%	-7%
O=C(NCCCN1CCN(c2ccccc2)CC1)c1ccc2nc(Cc3ccccc3)oc2c1	-21%[46.1 µM]	·	·	?	·	?
CC(C)=CCC1=C(OCC(=O)O)C(=O)c2ccccc2C1=O	·	·	-5%	57	1.3µM*	?
CCOC(=O)C(CNc1ccc(OCc2ccccc2)cc1)NC(=O)c1ccccc1 (stereo unspecified)	·	·	·	22	·	·
Cc1ncc(-c2ccc(F)cc2)c(C2CCCN(Cc3cccc(O)c3)C2)n1 (stereo unspecified)	·	·	·	·	·	-11%
CCOC(=O)CCc1c(C)c2cc3c(c(C)c2oc1=O)OCN(CCc1ccccc1OC)C3	1%[46.1 µM]	-8%[46.1 µM]	·	-6	·	-18%
Cc1cc(C(=O)CSc2nc3ccccc3[nH]2)c(C)n1Cc1ccco1	4µM*	?	?	-85*	-7%	-72%
COCCCNCCCCOc1ccc(Br)cc1C	?	13µM*	11µM*	-5	-24%	-22%
Cn1ncc(N=Cc2ccccc2)c1C(N)=O	7%	-14%	5%	-24	-25%	8%
Cc1cccc(C)c1OCC(=O)N/N=C/c1ccc2c(c1)OCO2	?	-14%	-23%	18	1%	0%
O=C(CNC(=O)c1ccco1)N/N=C/c1ccc(O)cc1O	·	·	-1%	6	·	7%
COc1cccc(CNc2sc3c(c2C(=O)Nc2ccc(OC)cc2OC)CCC3)c1	-2%[46.1 µM]	·	·	-7	·	-9%
O=C(N/N=C/c1ccc[nH]1)c1ccncc1	28%[46.1 µM]	10%	9%	-15	-5%	-10%
COc1ccc(C(=O)/C=C/c2cn(CC(O)CN3CCOCC3)c3ccccc23)cc1 (stereo unspecified)	-18%	?	?	·	-10%	?
CCCNC(=O)OC[C@H]1O[C@H](CCON=Cc2ccc(C(=O)N3[C@H](C(=O)OC)CC[C@H](C)[C@@H]3c3ccc(C)cc3)cc2)C=C[C@H]1Oc1ccc(OC)cc1	-24%[14.3 µM]	-28%[14.2 µM]	·	·	·	·
CCOC(=O)c1c(C)oc2c1c(C(c1cccnc1)N1CCCCC1)c(O)c1ccccc12 (stereo unspecified)	12%	0%	?	186	?	-6%
CS(=O)(=O)N(Cc1ccccc1)c1ccc(C(=O)N2CCN(c3cccc(Cl)c3)CC2)cc1	?	13µM*	8.9µM*	-29	2%	?
CCOC(=O)c1c2c(n(-c3ccc(OC)cc3)c1C)C(=O)C(=O)c1ccccc1-2	2.2µM*	?	7.9µM*	·	·	13µM*
CCCn1c(Sc2nnnn2-c2ccccc2)n[nH]c1=O	-6%	-12%	1%	-106*	-1%	-25%
SMILES	Lassa entry inh	Marburg entry inh	HCV inh	HCMV inh	Giardia FBPA inh	FMDV antiviral
CCC(=O)Nc1ccc(Nc2nc(C)c([N+](=O)[O-])c(Nc3ccc(NC(=O)CC)cc3)n2)cc1	?	?	10µM*	-17	-5%	?
Cc1ccc([N+](=O)[O-])cc1S(=O)(=O)Nc1ccc(C(=O)N(C)C)cc1	9%	6%[46.1 µM]	-5%	?	12%	0%
CCCCOc1ccc(C(=O)NC(=S)Nc2ccc(CN3CCOCC3)cc2)cc1	-2%	-1%	6%	29	0%	-29%
O=C(NCc1ccc2c(c1)OCO2)c1c[nH]c2ccc(S(=O)(=O)N3CCOCC3)cc2c1=O	0.52µM*	-2%	0%	29	4%	-12%
Nc1ccc(N=Nc2ccccc2O)c(N)c1	-5%	14%	-16%	79	·	37%
CC1CCN(CCCCOc2ccc(Br)cc2)CC1	1%	?	11µM*	?	-8%	-20%
Cc1ccc(-n2cc(CNCCc3cscn3)c(-c3ccc(F)cc3)n2)cc1	?	13µM*	?	-30	-1%	-7%
Cc1ccc(C(=O)Nc2nc3ccccc3s2)s1	?	?	-18%	34	-1%	-48%
CC(C)CCCCCCCCCCCCC(=O)NCC(=O)NC1C(C)OC(Nc2ncnc3nc[nH]c23)C(O)C1O (stereo unspecified)	0.079µM*	?	1µM*	-96*	·	?
CCN(CC)S(=O)(=O)c1cc([N+](=O)[O-])ccc1NNC(=O)Nc1ccc(Cl)c(Cl)c1	-8%	?	?	-93*	-6%	?
COc1ccc(C(=O)N(c2ccc(C)cc2)S(=O)(=O)c2ccc(C)cc2)cc1	?	·	·	-31	·	8%
CCc1ccc(-n2nc(CO)c(C(=O)NCCCc3ccccc3)n2)cc1	8%[46.1 µM]	9%[46.1 µM]	·	47	·	17%
C[C@H]1[C@H](O)[C@@H](N=[N+]=[N-])CCO[C@H]1c1ccccc1	·	-12%[14.2 µM]	·	·	·	·
COc1ccccc1NC(=O)c1ccc(-n2ccnc2)c([N+](=O)[O-])c1	?	19%	-28%	15	-2%	-13%
COc1ccccc1CNC(=O)CSCc1cnn(-c2ccccc2)c1-n1cccc1	?	-17%	?	38	0%	?
CCn1cnc2c(Nc3cccc(Cl)c3)nc(C#N)nc21	·	·	·	60	·	3%
CCN1C(C)=C(C(=O)OC)C(c2ccccc2)N2C(=O)[C@@]3(C(=O)OC)O[C@@]12C1C(=O)N(C)C(=O)C13 (stereo partly specified)	·	·	·	·	2%[12.9 µM]	·
CCN1C/C(=C/c2ccc(N3CCOCC3)cc2)C(=O)/C(=C/c2ccc(N3CCOCC3)cc2)C1	?	?	?	-102*	-16%	28µM*
COc1ccc2c(c1)CCC1=C2NC(=S)NC1c1ccc(N(C)C)cc1 (stereo unspecified)	?	?	11µM*	-35	-9%	?
NC(N)=Nc1cc2ccccc2c2ccccc12	·	·	·	-83*	3.2µM*	·
CCN(CC)C(c1ccc(F)cc1)c1nnnn1C1CCCCC1 (stereo unspecified)	2%	4%	11%	-11	-8%	-7%
Cc1cc(C)c2cc(CN(Cc3ccco3)C(=O)NCc3ccccc3)c(=O)[nH]c2c1	?	2.8µM*	?	-29	1%	-1%
CC(=O)N1c2ccc(S(=O)(=O)NCC3CCC(C(=O)Nc4ccc(F)cc4)CC3)cc2CC1C (stereo unspecified)	?	·	·	-26	·	35µM*
COc1ccc(OC)c2nc3c(C(=O)NCCN(C)C)cccc3nc12	?	?	?	-96*	·	-26%
CC(C)(C)c1ccc(C(=O)NNc2ncccc2-n2cccc2)cc1	·	·	-11%	-60*	-14%	-10%

Screening data: PubChem, National Center for Advancing Translational Sciences (NCATS)
